IL1B secr inh: blocks inflammasome-driven IL-1 beta release; THP-1 LPS/ATP IL-1B secretion, AlphaLISA, 16 h; stronger effect = lower value; activity change, % at 57.5 µM; hit rate 4.7% among 360,000; AID 743279; in the data active means activity change below about -50%; inconclusive means mostly about -30% to -49%; further: on the % scale 0 is the no-effect control and ±100 the full control effect
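THP-1 cells pretreated 1 hr with compounds (up to 57.5 uM final), then stimulated with LPS (250 ng/mL final) plus ATP (1.25 mM final); secreted IL-1B measured by AlphaLISA after 16 hr, decreased signal indicating inhibition.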
D3 ag: D3 dopamine receptor (human) agonism; max activation, %; hit rate 0.58% among 410,000; D3R DiscoveRx beta-arrestin cells, luminescence, 90 min; in the data active means max activation above about 30%; further: 0% is about no effect
Target sequence (P35462 whole entry, looked up): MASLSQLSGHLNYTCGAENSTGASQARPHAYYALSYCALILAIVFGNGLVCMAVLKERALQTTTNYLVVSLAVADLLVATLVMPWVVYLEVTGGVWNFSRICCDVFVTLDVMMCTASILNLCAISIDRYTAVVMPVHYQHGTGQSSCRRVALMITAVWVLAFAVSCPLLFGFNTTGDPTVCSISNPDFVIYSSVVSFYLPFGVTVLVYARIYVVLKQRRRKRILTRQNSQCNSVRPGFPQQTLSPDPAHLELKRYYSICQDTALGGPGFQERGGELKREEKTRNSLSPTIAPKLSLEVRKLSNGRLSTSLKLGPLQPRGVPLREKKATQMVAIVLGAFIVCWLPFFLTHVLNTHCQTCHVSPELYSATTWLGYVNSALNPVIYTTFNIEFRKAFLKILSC
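Cells at 1500/well, incubated overnight, then treated with pinned compounds (dopamine as control) for 90 min at 37 degrees C. DiscoveRx reagent added for 30 - 60 minutes at room temperature; luminescence read.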
a7 integrin act: activates integrin-mediated alleviation for muscular dystrophy | alpha7betagal myoblasts, beta-gal FDG fluorescence, 48 h | Potency, µM (series often up to 38.3 µM), for the others: top-dose activation, hits mostly activators | hit rate 0.064% among 350,000;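 further: potency means the concentration at half of the fitted maximal effect; 100% = response of the positive control SU9516; nearly all actives have a fitted effect of over 60% in size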
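alpha7betagal+/- myoblasts (passage 13, 250/well) treated 48 h at 37C with compounds at 1:260 dilution of DMSO stock. Lysed, then beta-galactosidase activity read as FDG fluorescence (ex 480/em 540) after 30 min, with pre-read for autofluorescence.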
ATXN2 expr inh: reduces ATXN2 reporter expression in HEK-293 cells; Potency, µM (highest dose often 57 µM), for inactives: at the top dose activity change, negative = inhibition, most hits filed as inhibitors; AID 1745845; HEK-293 ATXN2-luciferase reporter, luminescence, 24 h; hit rate 0.72% among 360,000; further: potency means the concentration at half of the fitted maximal effect; on the % scale 0 is the no-effect control and ±100 the full control effect; nearly all actives have a fitted effect of over 55% in size
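ATXN2-luciferase reporter cells (luciferase flanked by upstream and downstream ATXN2 gene portions) were treated 24 h at 37 °C with compounds at up to 57 uM. SteadyGlo luminescence gave expression; GF-AFC fluorescence gave viability.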
D3 antag: blocks the human D3 dopamine receptor; P35462; D3R cells, DiscoveRx beta-arrestin luminescence, antagonist mode; stronger effect = lower value; max response, negative = inhibition, %; hit rate 2.5% among 360,000; in the data active means max response below about -50%; inconclusive means no clear call, values can overlap the other calls; further: on the % scale 0 is the no-effect control and ±100 the full control effect
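Cells expressing the human receptor were seeded at 1500 cells/well, incubated overnight at 37 degrees C in 5% CO2, then exposed to library compounds with dopamine controls for 90 minutes at 37 degrees C before luminescent detection.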
S2 tox: cell viability loss in ATXN counter-screen; S2 cells (HEK-293 line with an ATXN2-luciferase reporter) viability, CellTiter-Fluor protease fluorescence, 24 h; Potency, µM (titrated, usually from 56.7 µM), usual class: cytotoxic; hit rate 0.49% among 400,000; AID 651635; further: potency means the concentration at half of the fitted maximal effect; nearly all actives have a fitted effect of over 40% in size
Starred values were filed as active, the others as inactive; i = inactive; u = inconclusive; x = no result shown; [ ] = dose if it differs, or a comment. This is a sample that favours compounds with a hit; in the whole collection about 7% have one here. Unless noted, the call rests on the fitted dose curve; in most records, active means well fitted curve in the direction sought with a large enough effect; inconclusive means small, poorly fitted or top-dose-only effect, or another doubt; inactive means no such curve, though single readings can be large; an effect the other way counts as inactive or inconclusive.

SMILES | IL1B secr inh | D3 ag | a7 integrin act | ATXN2 expr inh | D3 antag | S2 tox
CC(=O)OCC(=O)C1(O)CCC2C3CC(C)C4=CC(=O)C=CC4(C)C3(F)C(O)CC21C (stereo not drawn) | x | 8 | -39% | 1% | 6 | i
C[C@@H](NC(=O)c1nc[nH]c1C(=O)N[C@@H](Cc1ccccc1)C(=O)OC(C)(C)C)c1ccccc1 | -61* | 0 | -43% | u | -25 | x
C=CCn1c(-c2ccco2)n[nH]c1=S | 33 | 1 | 0% | -5% | 20 | i
CC1CN(S(=O)(=O)c2ccc(C(=O)N3c4ccccc4CC3C)cc2)CC(C)O1 (stereo not drawn) | 15 | 0 | 1% | -1% | -19 | u
COc1ccccc1C(=O)NCCC(=O)Nc1ccc(S(=O)(=O)N2CCCC(C)C2)cc1 (stereo not drawn) | u | -5 | 21% | -9% | 3 | i
CCn1cc(CN2CCC(n3nccc3NC(=O)c3cccc(F)c3)CC2)c(C)n1 | 0 | -17 | -10% | -11% | u | i
O=C1NC[C@H](CCCCN2C[C@H](Cc3ccccc3)N(CCC3CCCCC3)C(=O)C2=O)N(CCc2ccccc2)C1=O | -72* | -9 | x | 1% | -9 | u
COc1ccc(NC(=O)c2cc3ccccc3o2)cc1 | -2 | -7 | 27% | 56% | 0 | i
O=C(Nc1c(-c2ccccc2)[nH][nH]c1=O)c1ccc2ccccc2c1 | 26 | 1 | x | x | 2 | x
COc1ccccc1-c1cc2nc(C)c(CCC(=O)Nc3ccc(Br)c(C)c3)c(C)n2n1 | x | 6 | x | -8% | x | i
Oc1c(CN2CCN(c3ccccc3)CC2)cc(Br)c2cccnc12 | 53 | -15 | -40% | 4.5µM* | u | u
COc1ccccc1C1CCN(Cc2cccc(C(=O)N3CCC(O)CC3)c2)CC1 | 10 | -3 | -23% | x | -110* | i
CC1=C(C(=O)OCc2ccccc2)C(c2cccs2)N2C(=O)CCSC2=N1 (stereo not drawn) | -56* | 1 | 21% | -17% | 1 | i
COc1ccccc1N1CCN(c2nc(C)cc(C)c2C#N)CC1 | 4 | -8 | -16% | 8% | 4 | i
Cc1ccccc1N=C/C=C1\N(C)c2ccccc2C1(C)C | -11 | 0 | 0% | -10% | -17 | i
O=C(CCCN1C(=O)/C(=C\c2ccccc2)SC1=S)N1CCOCC1 | -84* | -8 | -35% | -8% | -15 | u
O=C(CSc1nnc(-c2ccc(O)cc2)o1)Nc1ccccc1 | -3 | -1 | -10% | 34% | -14 | i
CSc1ncccc1C(=O)NCCc1ccccc1F | -26 | 5 | -1% | 19% | u | i
COc1ccc(C(=O)NC(Nc2ccc(C)cc2)C(Cl)(Cl)Cl)cc1 (stereo not drawn) | -72* | -12 | -28% | -20% | -29 | i
Cc1ccc(S(=O)(=O)c2nc(S(C)(=O)=O)sc2N2CCCC2)cc1 | -1 | -4 | -7% | 5% | 5 | i
CC(NC(=S)Nc1ccc(Cl)cc1)C(c1ccccc1)N1CCOCC1 (stereo not drawn) | 25 | 4 | -26% | 2% | 37 | i
CC1(Oc2ccccc2)CCN(Cc2ccc(-c3ccccn3)cc2)C1 (stereo not drawn) | -18 | -13 | x | 3% | -79* | i
Cc1c(C(=O)O)cccc1-n1c(C)cc(/C=N/Nc2ccc([N+](=O)[O-])cn2)c1C | -13 | -10 | 2.8µM* | 43% | -30 | i
Fc1ccc(F)c(NC(=S)NCCc2ccccc2)c1 | -66* | -8 | -41% | 0% | -25 | i
CC1CCN(CCCNC(=O)c2cc3c(s2)-c2ccccc2OC3)CC1 | -27 | -13 | -52% | u | -83* | i
SMILES | IL1B secr inh | D3 ag | a7 integrin act | ATXN2 expr inh | D3 antag | S2 tox
CCC(CNC(=O)c1c(C)nn(-c2ccccc2)c1Cl)c1ccccc1 (stereo not drawn) | -82* | 1 | 2% | 11% | -21 | i
Cc1coc2cc3oc(=O)c(CCC(=O)NCCCn4ccnc4)c(C)c3cc12 | -18 | -14 | 0% | -4% | 2 | i
O=S(=O)(c1cnc(Cl)c(Cl)c1)N1CCCc2ccccc21 | -101* | -16 | -37% | -23% | -22 | i
CSc1nc2c(c(=O)n1-c1ccccc1)SCC2 | -7 | -7 | -9% | -2% | 6 | i
CC1CCCN(CCSc2ccc(Cl)cc2)C1 (stereo not drawn) | -21 | -13 | -26% | -1% | u | i
CCN1CCN(C(=O)CCN2C(=O)c3ccccc3S2(=O)=O)CC1 | -1 | -9 | 8% | 3% | -6 | i
Cc1c(C(=O)N/N=C/c2ccc(Cl)cc2)[nH]c2ccc(Cl)cc12 | 56 | 0 | -65% | x | -7 | u
CC1CCCCN1C(=O)CCS(=O)(=O)c1cccc2nonc12 (stereo not drawn) | -3 | -6 | -34% | -15% | -11 | i
c1ccc(COc2ccc(-c3csnn3)cc2)cc1 | -26 | -1 | 23% | 55% | -61* | i
Cc1cc(NC(=O)/C=C/c2ccc(Br)cc2)no1 | 9 | -2 | -4% | 11% | -9 | i
COc1ccc(CN(C)CC(=O)NC(C)c2ccccc2)c(OC)c1 (stereo not drawn) | -10 | -10 | -1% | -9% | 3 | i
Cc1ccc(NC(=O)Cn2c(-c3ccc(F)cc3)cnc2SCC(=O)Nc2c(C)cccc2C)cc1 | 2 | -10 | 16% | -30% | -71* | i
COc1ccccc1N1CCN(CCCCOc2cccc3ccccc23)CC1 | -57* | 10 | -47% | -18% | -69* | u
COCc1nnc(NC(=O)c2ccc(S(=O)(=O)N(CC(C)C)CC(C)C)cc2)o1 | 89 | 7 | -10% | -27% | 9 | i
CCOc1ccc(NS(=O)(=O)c2c(C)nc3sc(CC)nn3c2=O)cc1 | 15 | 0 | -2% | 6% | -53* | i
O=C(Nc1ccc(Nc2ccccc2)cc1)c1cc([N+](=O)[O-])ccc1Cl | -67* | -7 | -82% | x | -51* | i
COc1ccc(OC)c(NC(=O)Nc2c(C)n(C)n(-c3ccccc3)c2=O)c1 | x | 2 | x | 7% | x | i
COc1ccccc1-c1cc(C(=O)Nc2sc3c(c2C#N)CCC(C)C3)c2ccccc2n1 (stereo not drawn) | -8 | 2 | -2% | -2% | -63* | i
Brc1cccc(OCCCNC2CCCC2)c1 | u | -15 | -57% | -23% | -91* | i
CCN(CC)c1ccc(/C=C/c2cccc[n+]2C)c(OC)c1 | -92* | -8 | -40% | 3.2µM* | u | 8.9µM*
Clc1ccc(-c2cn(-c3ccccc3)c3[n+]2CCS3)cc1 | -51* | -6 | -59% | -13% | -6 | i
O=C(Nc1cccc(C(F)(F)F)c1)C(Sc1n[nH]c(=O)[nH]c1=O)c1ccccc1 (stereo not drawn) | u | 3 | 6% | -5% | 2 | i

High-throughput results from PubChem BioAssay.
